ELG1 repair inh – inhibitors of ELG1-dependent DNA repair in HEK293T cells; AID 504467; HEK293T ELG1-luciferase reporter, luminescence, 16 h; DNA damage induced by 5-fluorouridine; Potency, µM (highest dose often 46.1 µM), hits mostly inhibitors; hit rate 2.3% among 330,000; further: nearly all actives have a fitted effect of over 55% in size
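Luminescence from the luciferase reporter, measured 30 min after ONE-Glo reagent at room temperature, was the read-out. Beforehand, 2,000 cells per well were exposed for 16 hr at 37 °C to 5-fluorouridine together with compound or vehicle.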
DT40 TDP1 no CPT – qHTS for Inhibitors of human tyrosyl-DNA phosphodiesterase 1 (TDP1): qHTS in cells in absence of CPT; hit rate 15% among 420,000; Potency, µM (highest dose often 46.2 µM), usual class: inhibitors; DT40 Tdp1-/- hTDP1 cells, no CPT, ATP luminescence, 48 h; further: nearly all actives have a fitted effect of over 55% in size
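Seeded 400 DT40-hTDP1 cells/well (vehicle DMSO, no 20 nM CPT); pinned compounds; ≥48 hr at 37 °C; CellTiter-Glo luminescence as viability measure.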
DT40 TDP1 CPT – DT40-hTDP1 cell growth loss with CPT; hit rate 12% among 420,000; chicken DT40 Tdp1-/-;hTDP1 cells + 20 nM CPT, ATP luminescence, 48 h; AID 686979; Potency, µM (highest dose often 46.2 µM), actives largely listed as inhibitors; further: nearly all actives have a fitted effect of over 55% in size
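Cell growth measured by CellTiter-Glo luminescence after a minimum 48 h, 37 C compound exposure with 20 nM CPT in Tdp1-knockout DT40 cells stably expressing hTDP1, seeded 400/well; qHTS titration format.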
HT1080NT lethal – kills 2HG-producing HT-1080-NT fibrosarcoma cells. HT-1080-NT fibrosarcoma viability, CellTiter-Glo ATP luminescence, 48 h. Potency, µM (titrated, usually from 46.1 µM), actives largely listed as cytotoxic. hit rate 1.6% among 360,000;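 further: NT is the 2HG producing partner of a matched IDH1 knockdown line; nearly all actives have a fitted effect of over 55% in size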
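Toxicity toward the 2HG-producing NT line was scored as %Activity, normalised to DMSO and no-cell wells, from CellTiter-Glo luminescence after 48 hours' treatment.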
HT1080 IDH1KD tx – toxicity to HT-1080 IDH1 knockdown cells (counter line). HT-1080 IDH1 knockdown viability, ATP luminescence, 48 h. Potency, µM (top dose mostly 46.1 µM), usual class: cytotoxic. hit rate 2% among 360,000
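Knockdown cells (IDH1KD HT-1080) received compounds 2 h after plating at 750 cells/well and were kept 48 h at 37 °C in 5% FBS RPMI. A CellTiter-Glo luminescence read gave % activity for curve fitting.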
IL1B secr inh – inflammasome signaling inhibition, IL-1 beta readout; activity change, % at 57.5 µM; hit rate 4.7% among 360,000; THP-1 LPS/ATP IL-1B secretion, AlphaLISA, 16 h; active compounds read low; AID 743279; in the data active means activity change below about -50%; inconclusive means mostly about -30% to -49%
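THP-1 cells pretreated 1 hr with compounds (up to 57.5 uM final), then stimulated with LPS (250 ng/mL final) plus ATP (1.25 mM final); secreted IL-1B measured by AlphaLISA after 16 hr, decreased signal indicating inhibition.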
Numbers stand for hits; - = inactive; ? = inconclusive; . = no result shown. An excerpt weighted towards active compounds, which were near 19% of everything screened. Unless noted, the call rests on the fitted dose curve; in most records, active means well fitted curve in the direction sought with a large enough effect; inconclusive means small, poorly fitted or top-dose-only effect, or another doubt; inactive means no such curve, though single readings can be large; an effect the other way counts as inactive or inconclusive.

SMILES	ELG1 repair inh	DT40 TDP1 no CPT	DT40 TDP1 CPT	HT1080NT lethal	HT1080 IDH1KD tx	IL1B secr inh
COCCNC(=O)C1(C)CCCN(CCOc2ccc(Cl)cc2)C1 (stereo not drawn)	.	15µM	?	-	-	-
Cc1ccc(NC(=O)c2cccc(S(=O)(=O)N3CCCCC3)c2)cc1	-	?	-	-	-	-
COc1cccc(NC(=O)N(C)C[C@H]2Oc3cc(C#Cc4ccncc4)ccc3S(=O)(=O)N([C@H](C)CO)C[C@H]2C)c1	.	23µM	16µM	-	-	-
CCCS(=O)(=O)N1CC(=O)N(c2ccc(Cl)cc2C)C(C)(C(=O)NC2CCCC2)C1 (stereo not drawn)	.	-	-	.	.	.
Cc1ccc2c(c1)C(=O)N1[C@H]3c4ccccc4OC[C@@H]3[C@H](c3ccccc3)[C@]1(C)C(=O)N2	?	?	?	-	-	-62
Cc1oc2ncn(C)c(=O)c2c1C(=O)NCCCN1CCCC(C)C1 (stereo not drawn)	.	-	-	.	.	.
C=CCNc1nnc(Cc2ccc(C(C)C)cc2)c(=O)[nH]1	-	3.26µM	7.31µM	-	-	-
O=C(c1ccccc1)c1ccc(-n2cnnc2)c([N+](=O)[O-])c1	-	?	?	-	-	-78
CC1(CNC(=O)C(=O)NCC2(C)CO2)CO1 (stereo not drawn)	.	1.6µM	0.82µM	-	-	-
O=C(O)CSc1ncnc2scc(-c3ccc(Br)cc3)c12	-	-	-	-	-	-
COC(=O)CS(=O)(=O)c1ccsc1C(=O)Nc1ccc(F)cc1	-	-	-	-	-	-
CC(C)OCCCNC(=O)CN1C(=O)COc2ccc(S(=O)(=O)N3CCOCC3)cc21	.	-	-	.	.	.
CCN(CC)c1ncnc2c1[nH]c1ccccc12	?	23µM	18µM	-	-	-
N#CC1=C(N)N(c2ccccc2)C2=C(C(=O)CCC2)C1c1ccsc1 (stereo not drawn)	-	-	-	11µM	?	-
Nc1cc(OC(=O)c2ccc(F)cc2)nn1S(=O)(=O)c1ccccc1	-	-	-	-	-	-
COc1ccc(NC(=O)Nc2nc3c(s2)CCCC3)cc1	?	23µM	?	-	-	-52
O=C(Nc1cc(F)ccc1F)C1CCN(c2nc3ccccc3n3cccc23)CC1	.	?	-	.	.	.
COc1ccc(CCNC(=O)c2cc(Nc3ccccc3)nc3ccccc23)cc1OC	.	8.2µM	9.2µM	.	.	.
CCC(=O)Oc1ccc2c(C)cc(=O)oc2c1C	?	6.51µM	?	-	-	-
CCc1c(C)nc(N2CCN(c3ccc(OC)cc3)CC2)[nH]c1=O	-	21µM	?	-	-	-
Cc1c(O)ccc2c1OC(C)(C)CC2	.	4µM	5.6µM	-	-	.
CCCCCCCCCCCCCCCC(=O)NC(C)C	.	-	-	.	.	.
CC1C(=O)N(Cc2cn(Cc3ccco3)nn2)CCS(=O)(=O)N1Cc1ccc(-c2ccc(Cl)cc2)cc1 (stereo not drawn)	.	13µM	18µM	-	-	-
Cn1c(=O)c2[nH]c(CCCCCCCCc3nc4ccccc4[nH]3)nc2n(C)c1=O	.	5.17µM	7.31µM	?	-	-59.9
Cc1nnsc1C(=O)Oc1ccccc1Cl	.	-	-	.	.	.
SMILES	ELG1 repair inh	DT40 TDP1 no CPT	DT40 TDP1 CPT	HT1080NT lethal	HT1080 IDH1KD tx	IL1B secr inh
COC(=O)C(c1ccccc1Cl)N1CCc2sccc2C1 (stereo not drawn)	.	-	?	.	.	.
COc1ccc2c(c1OC)C(Cc1ccccc1)N1CCc3cc4c(cc3C1C2)OCO4 (stereo not drawn)	.	12µM	6µM	.	.	.
COc1ccc(C(=O)OCC(=O)NC23CC4CC(CC(C4)C2)C3)c(OC)c1OC	?	-	-	-	-	-
CC(C)(C)Nc1scc(-c2ccccc2)[n+]1-c1ccccc1	-	?	?	-	-	-
Cc1ccc(CN=c2c([N+](=O)[O-])nn(-c3ccc4c(c3)OCCO4)n2O)cc1	?	23µM	?	-	-	-
O=C(c1cnn2c(C(F)(F)F)cc(-c3ccc(Br)cc3)nc12)N1CCOCC1	?	-	?	-	-	-
CC(C)CN1CCN(Cc2c[nH]c3ccccc23)CC1CCO (stereo not drawn)	?	?	8.2µM	-	-	-
Cc1ccc(-c2nnc(Nc3ccc(C(N)=O)cc3)c3ccccc23)cc1S(=O)(=O)NCC1CCCO1 (stereo not drawn)	?	?	?	-	-	-
CC1CCN(C(=O)C2CCN(S(=O)(=O)c3ccc4c(c3)CC(C)N4C(=O)C3CC3)CC2)CC1 (stereo not drawn)	-	?	-	-	-	-
COc1ccc(S(=O)(=O)NCC2CC3C=CC2C3)cc1OC (stereo not drawn)	-	?	-	-	-	-
Cn1c(C(=O)N2CCN(c3ccc([N+](=O)[O-])cc3)CC2)cc2c(=O)[nH]c3ccccc3c21	?	12µM	?	-	-	-54
CC1CCCCN1S(=O)(=O)c1ccc(C(=O)Nc2ccccc2-c2nc3ccccc3[nH]2)cc1 (stereo not drawn)	?	15µM	21µM	-	-	-
COC(=O)c1ccc(/C=C/C(=O)c2cccc(OC)c2)cc1	?	23µM	?	?	23µM	-101
Cc1ccccc1NC(=O)CSc1nnc(C2CC2)n1CC1CCCO1 (stereo not drawn)	-	-	-	-	-	-
Cc1ccc(-c2c[n+](CC(=O)OCc3ccccc3)c3n2CCC3)cc1	-	-	-	-	-	-
COc1cc(/C=C2/SC(=O)N(Cc3ccccc3Cl)C2=O)ccc1OCc1ccncc1	-	?	18µM	-	-	-
O=C(COC(=O)c1ccc(O)cc1O)NC1CC1	-	-	-	-	-	-
Cc1ccc(S(=O)(=O)Nc2cc(Cl)c3oc4c(c3c2)CCCC4)cc1	.	13µM	?	.	.	.
CC(C)c1cc(C(C)C)c(S(=O)(=O)N2c3ccccc3[C@@]3(Br)C[C@H]4C(=O)N[C@@H](Cc5ccccc5)C(=O)N4[C@@H]23)c(C(C)C)c1	.	11.6µM	11.6µM	-	-	-
O=C(COc1ccc(F)cc1Cl)Nc1nc(-c2ccccn2)cs1	-	.	.	.	.	.
O=C(CSCCO)Nc1cccc(C(F)(F)F)c1	-	-	-	-	-	-

High-throughput results (PubChem BioAssay)
